Screening data: PubChem BioAssay, several laboratories
HIF-2a inh – HIF-2a reporter inhibitors, primary screen, luminescence, 786-0 RCC cells | 786-0 RCC cells HIF-2a reporter, luciferase luminescence, overnight | inhibition, % at 18.8 µM | 360,000 compounds, 0.72% hits | AID 624352, 2012;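 active means inhibition of the luminescence signal of 40% or more relative to plate controls, in a single-dose primary screen at 18.75 µM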
KKLEB cytotox – cytotoxicity in KKLEB CF airway cells, primary screen, cytotoxicity control for CF NF-kB inhibitor project, cell-based, uHTS, fluorescence assay plates; KKLEB CF airway cells viability, ATPlite luminescence, overnight; active compounds read low; cells stimulated with P. aeruginosa culture filtrate; activity change (cytotoxicity), % at 5 µM; 360,000 compounds, 0.36% hits; AID 602141, 2011;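 active means corrected activity change at or below -50% at 5 µM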
Shn3 inh set2 – reduction of Shn3 3'UTR firefly luciferase signal, primary screen, Schnurri-3 inhibitor project, cell-based, Clone20 osteoblasts, set 2. Clone20 osteoblast Shn3 3'UTR firefly luciferase, 24 h. inhibition, % at 12.5 µM. 360,000 compounds, 0.52% hits;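 active means mean inhibition of at least 75% with every replicate also reaching 75%; inconclusive means mean inhibition at least 75% but some replicate below; inactive means mean inhibition below 75%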;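 further: 0% = median of neutral control wells and 100% = pilot-screen positive control compound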
Peg3 prom inh – Peg3 promoter-driven luciferase inhibitors, primary screen, cell-based, HeLa, luciferase luminescence; AID 588405, 2011; 360,000 compounds, 1.7% hits; HeLa PEG-Prom luciferase reporter, overnight; inhibition, % at 20 µM;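 active means inhibition of at least 50% at 20 µM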
TRPM1 prom inh – inhibitors of MITF-dependent TRPM1 promoter reporter, primary screen, cell-based, SK-MEL-5, single point, luciferase; inhibition, % at 12.5 µM; SK-MEL-5 TRPM1 promoter luciferase, 24 h; AID 488899, 2010; 330,000 compounds, 0.83% hits;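 active means mean inhibition across replicates of 60% or more, whatever share of single replicates reaches that level; inconclusive means some that reach 60%, reason not given; inactive means mean inhibition across replicates below 60%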
CF NFkB inh – inhibitors of PAF-induced NF-kB signaling, primary screen, cell-based, GFP fluorescence, uHTS | inhibition, % at 5 µM | 360,000 compounds, 0.86% hits | KKLEB NF-kB-GFP reporter, GFP fluorescence overnight | AID 588850, 2011;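 active means at least 50% inhibition at 5 µM, scaled per plate between neutral and stimulator controls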;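 further: PAF is a Pseudomonas aeruginosa culture filtrate used as stimulus; plate controls were PAF-stimulated DMSO wells for no effect and unstimulated DMSO wells for full effect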
Numbers without * were called inactive; ? = inconclusive; · = no result shown. A selection: hits, their analogues and other compounds. The true share with any hit is near 2.7%.

SMILES	HIF-2a inh	KKLEB cytotox	Shn3 inh set2	Peg3 prom inh	TRPM1 prom inh	CF NFkB inh
O=C1NC[C@H](CCCCN2CCN(CCc3ccccc3)C(=O)C2=O)N(Cc2ccccc2)C1=O	11	·	·	·	·	·
COc1ccc(C(=O)Nc2ccc(Oc3ncnc4sc(-c5ccccc5)cc34)cc2)cc1OC	10	-6	-7	46	6	-3
O=C(Cn1ncc2c([nH]c3ccccc32)c1=O)Nc1ccc(CN2CCCCC2)cc1	7	-11	-33	73*	?	1
CC(C)c1ccccc1NC(=O)Nc1nc(C(N)Cc2ccc(C(F)(F)F)cc2)cs1 (configuration not stated)	14	-24	98*	108*	·	32
CCN1CCN(c2cc(C(C)(C)C)nc3c(-c4ccccc4)c(C)nn23)CC1	-8	-1	-10	51*	-18	-7
COC(=O)N1C(=O)[C@](c2ccccc2)(C2CCCC2)N1C(=O)OC	27	-16	11	30	14	11
COc1ccc(N2CCN(Cc3cc(=O)oc4cc(-c5ccccc5)c(O)cc34)CC2)cc1	8	-10	17	70*	50	-2
Clc1cccc(Cl)c1/C=C/c1nc2ccccc2[nH]1	-240	-36	-89	-190	-55	-16
Cc1nnc(NC(=O)c2ccc(N3CCCC3=O)cc2)s1	-138	-23	-50	-119	-87	-10
CCN(CC)CCNC(=O)c1ccc2c(c1NCCO)C(=O)c1ccccc1C2=O	62*	-52*	25	111*	·	77*
CCCn1c(CN(C)Cc2ccccc2)nc2c1c(=O)n(C)c(=O)n2C	10	4	69	9	23	-4
NC(Cc1ccc(Cl)cc1)c1csc(Nc2ccc(-c3ccccc3)nn2)n1 (configuration not stated)	0	-13	9	99*	·	9
O=C(NC(NC(=S)Nc1c(Cl)cccc1Cl)C(Cl)(Cl)Cl)c1cccc([N+](=O)[O-])c1 (configuration not stated)	11	-12	48	52*	-4	19
CN(c1ccccc1)S(=O)(=O)c1cccc(NC(=O)c2ccc3ncsc3c2)c1	9	0	88*	57*	16	1
Cc1ccc2nc3n(c(=O)c2c1)-c1cc2ccccc2cc1C(=O)NC3Cc1ccc(O)cc1 (configuration not stated)	10	-7	25	69*	·	-22
CN(C)c1cccc(C(=O)Nc2ccc(S(=O)(=O)Nc3nccs3)cc2)c1	-3	5	12	-21	-3	-8
CCCC(=O)Nc1nc2c(s1)COc1ccccc1-2	-75	1	-24	-47	-6	-28
CCN(CC)c1ncnc2c1ncn2[C@H]1CN(Cc2ccc(Cl)cc2)C[C@@H](CO)O1	9	-6	-6	18	·	-20
CCc1ccc(/C=C2\SC(=S)N(CCCC(=O)NCCCN3CCOCC3)C2=O)cc1	83*	-8	77	84*	·	10
Cc1nc2ccc(NC(=O)c3ccc(S(=O)(=O)N(C)c4ccccc4)cc3)cc2s1	23	19	34	67*	18	2
N#Cc1ccc(NC(=O)Nc2ccc(Oc3ccc(NC(=O)Nc4ccc(C#N)cc4)cc3)cc2)cc1	-36	15	91*	57*	?	-11
O=C(NCc1cccc(C(F)(F)F)c1)N1CCN(S(=O)(=O)c2ccccc2F)CC1	9	9	26	23	-2	5
CN1Cc2c(N3CCOCC3)nc3sc(C#N)c(N)c3c2CC1(C)C	19	-6	-3	16	3	10
Oc1nc(Nc2cccc(Cl)c2)sc1/C=C1\C=Nc2ccccc21	-108	-4	-19	-10	-2	-7
Cc1cc(C(=O)COC(=O)c2ccc3c(c2)OCO3)c(C)n1Cc1cccs1	-196	1	-4	-291	-18	-1
SMILES	HIF-2a inh	KKLEB cytotox	Shn3 inh set2	Peg3 prom inh	TRPM1 prom inh	CF NFkB inh
CC(NCc1ccc(F)cc1)C(=O)Nc1cc(S(=O)(=O)N2CCCCC2)ccc1Cl (configuration not stated)	11	-3	20	12	-7	-12
COc1ccc([C@H]2C[C@H](O)[C@@H](n3cc(C4CC4)nn3)CN2C(=O)C2CCCCC2)cc1	10	4	13	4	·	26
Cc1nc(N2CCN(c3ccccn3)CC2)c2c(C)c(C(=O)N3CCN(c4ccc(F)cc4)CC3)sc2n1	20	-7	7	58*	-4	4
C/[N+]([O-])=C\c1coc2ccccc2c1=O	4	1	6	6	10	5
O=C(/C=C/Nc1ccc(F)cc1F)c1ccco1	-73	-58*	-39	-13	-2	-10
COc1ccc(-c2c(C#Cc3ccsc3)c3cc(-c4cccc5[nH]ccc45)ccc3n2C)cc1	-3	1	2	-4	7	-6
O=C(O)CN1C(=O)C2C3CCC(C3)C2C1=O (configuration not stated)	6	-5	1	10	·	16
COc1ccc(S(=O)(=O)N2CCCCC2)cc1NC(=O)CN(Cc1ccco1)Cc1ccco1	15	16	77	54*	32	2
CCOc1cccc(C(=O)Nc2cccc(-c3nnc(-c4ccc(C)cc4)o3)c2)c1	1	-68*	-11	12	82*	57*
CC(C)CC(N)c1csc(Nc2cc(Oc3ccccc3)ncn2)n1 (configuration not stated)	5	8	-5	63*	·	36
Cc1ccc(Sc2cc(NCCCO)c([N+](=O)[O-])c3nonc23)cc1	-20	-8	-14	21	13	-2
O=C(N/N=C/c1ccc(O)cc1O)c1ccc(NC(=O)C2CCCCC2)cc1	9	-12	50	62*	67*	34
O=C(Nc1ccc(Cl)cn1)C1CCCN(c2ncnc3c2nc2n3CCCCC2)C1 (configuration not stated)	12	9	39	56*	2	-8
CC12C=CC(=O)C=C1CCC1C2C(O)CC2(C)C1CCC2(O)C(=O)CO (configuration not stated)	23	54	0	6	-7	64*
Fc1ccc(SCCc2ccncc2)cc1	-76	-4	15	-16	-1	-21
COCCOC(=O)c1c(C)oc2ccc(O)c(CN3CCC(C)CC3)c12 (tested in a mixture with another compound)	2	3	93*	-2	-7	-12
N#C/C(=C/c1ccc(N2CCCCCC2)o1)c1cccc(F)c1	-286	-10	95*	-157	-85	-33
Cc1ccccc1-c1nc(CN2CCC(C(=O)NCCCN3CCCC(C)C3)CC2)c(C)o1 (configuration not stated)	5	-4	20	23	94*	8
